In all, about 2,400 compounds went through this assay and about 700 (29%) were called active. The list is a sample of the results. Unmarked numbers belong to inactive results.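 The calls were made as follows: active = inhibition of at least 50%; inactive = the rest.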
Target: G-protein coupled receptor 183 (Homo sapiens) (UniProt P32249)
Assay: repeat testing of EBI2 arrestin blockers – cell-based, single concentration, luminescence, 7a,25-OHC stimulation, confirmation (AID 651997)
Conditions: EBI2 beta-arrestin luminescence, 7a,25-OHC antagonism; at 5 µM; stronger effect = higher value

G-protein coupled receptor 183 (Homo sapiens), sequence (P32249 whole entry, looked up): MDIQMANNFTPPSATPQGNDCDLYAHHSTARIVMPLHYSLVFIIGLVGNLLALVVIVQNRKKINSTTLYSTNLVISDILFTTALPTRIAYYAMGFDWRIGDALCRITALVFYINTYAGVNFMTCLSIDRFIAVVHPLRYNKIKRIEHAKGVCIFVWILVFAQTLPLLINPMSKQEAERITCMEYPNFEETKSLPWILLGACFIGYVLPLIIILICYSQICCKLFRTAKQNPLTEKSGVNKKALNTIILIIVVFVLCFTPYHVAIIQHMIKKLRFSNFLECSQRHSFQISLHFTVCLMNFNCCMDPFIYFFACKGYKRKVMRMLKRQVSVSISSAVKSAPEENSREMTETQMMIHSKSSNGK

| SMILES | inhibition |
| --- | --- |
| COc1ccccc1N1CCN(C(=O)c2cc(=O)c3cc(C)ccc3o2)CC1 | 76% (active) |
| Cc1cc(C)c2c(=O)n3c(nc2c1)C(CC(C)C)NC(=O)c1cc2ccccc2cc1-3 (stereo unspecified) | 61.4% (active) |
| O=c1[nH]c(CN2CCN(S(=O)(=O)c3ccc4c(c3)OCCO4)CC2)nc2sc3c(c12)CCCC3 | 27.9% |
| O=C(COc1ccc2ccccc2c1)N1CCN(C(=O)c2cccs2)CC1 | 61% (active) |
| Cc1cccc(N=C2NC(=O)/C(=C/c3cn(C)c4ccccc34)S2)c1 | 33.9% |
| COc1ccc(-c2cn(-c3ccc(OC)cc3)c(=S)[nH]2)cc1 | 68% (active) |
| CCOc1ccc(CCN2C(=S)N([C@@H](CC(C)C)CN3CCC[C@@H]3CN3C(=S)NC[C@@H]3Cc3ccc(O)cc3)C[C@@H]2Cc2ccc(O)cc2)cc1 | 26.9% |
| CCC1Nc2ncnc(N3CCN(c4ccccc4)CC3)c2N(Cc2ccc(Cl)cc2)C1=O (stereo unspecified) | 86.9% (active) |
| Cc1cccc(C)c1-n1nnnc1C(CCc1ccccc1)N1CCN(C/C=C/c2ccccc2)CC1 (stereo unspecified) | 8.65% |
| COc1ccc(OCC(=O)N2CCN(C(=O)COc3ccccc3)CC2)cc1 | 24.9% |
| CCOc1ccc(C(C)=O)cc1COC(=O)c1cnc(Cl)c(Cl)c1 | 14.3% |
| CCOC(=O)C1CCN(C(=O)COc2cc(C)c(Br)c(C)c2)CC1 | 59% (active) |
| O=C(COc1ccc2c(c1)CCC2)N1CCN(c2ccc(F)cc2)CC1 | 25% |
| CCN1CCN(C(=O)CSc2ccc(C)cc2)CC1 | 27.6% |
| O=C(NCc1ccc(Cl)cc1)c1cc(=O)nc2sc(-c3ccccc3)nn12 | 36% |
| CCCC1CCC(=NNC(=S)NCCc2ccccc2)CC1 (stereo unspecified) | 23.4% |
| Cc1ccc(N2CC(C(=O)Nc3ccc(S(=O)(=O)N4CCCC4)cc3)CC2=O)cc1C (stereo unspecified) | 34.7% |
| Cc1ccc(OCCNC(=O)CCNS(=O)(=O)c2ccc(Br)cc2)cc1 | 17.6% |
| c1ccc(C(c2ccccc2)N2CCN(Cc3nnnn3C3CCCCC3)CC2)cc1 | 34% |
| O=C(/C=C/c1ccc(Cl)cc1)N1CCN(c2ccccc2[N+](=O)[O-])CC1 | 88.6% (active) |
| COc1ccc(-n2c(Cc3cccn3C)nnc2SCC(=O)Nc2cc(C)cc(C)c2)cc1 | 7.81% |
| COc1ccc(-c2cc(NC=O)c3ncc(-c4cccc(C(=O)N(C)C)c4)n3c2)c(OC)c1 | 23.2% |
| N#Cc1ccc(C(c2nnnn2CCc2ccccc2)N2CCCCCC2)cc1 (stereo unspecified) | 34.1% |

| SMILES | inhibition |
| --- | --- |
| CC(C)Cn1c(N2CCN(C(=O)/C=C/c3ccccc3)CC2)nc2ccccc21 | 41.6% |
| Cc1cccc(OCC(O)CN2CCN(S(=O)(=O)c3ccc(C)cc3C)CC2)c1 (stereo unspecified) | 35.6% |
| Cc1nc(-c2ccccc2)sc1C(=O)/C=C/c1ccccc1 | 52.2% (active) |
| COc1ccc(OC)c(C(=O)c2coc3ccc(O)c(CN4CCOCC4)c23)c1 | 22.3% |
| COc1ccc(C(C(=O)NC2CCCCC2)N(C(=O)c2snc(C(N)=O)c2N)c2ccccc2OC)cc1 (stereo unspecified) | 57% (active) |
| CN1CCc2ccccc2C1Cc1ccccc1NC(=O)c1sc2ccccc2c1Cl (stereo unspecified) | 14% |
| COc1ccc(CNC(=O)CN(c2ccc(OC)c(Cl)c2)S(=O)(=O)c2ccc(C)cc2)cc1 | 6.43% |
| O=C(CCc1ccccc1)NNC(=O)COc1ccc(Cl)cc1 | 17.4% |
| Cc1ccc(S(=O)(=O)NCCNC(C)c2ccc(Br)cc2)cc1 (stereo unspecified) | 9.45% |
| O=C(NNC(=O)c1ccc2ccccc2c1)c1ccc(Cl)cc1 | 26.7% |
| COc1ccc2cc(C3=CC(=O)C[C@H](c4ccc5c(c4)OCO5)C3)ccc2c1 | 51.4% (active) |
| Cc1cccc(-n2c(O)c(C=Nc3ccccc3N)c(=O)[nH]c2=O)c1 | 13.2% |
| COc1ccc(N(CC(=O)Nc2cc(OC)ccc2OC)S(=O)(=O)c2c(C)noc2C)cc1 | 21.2% |
| O=C(c1cc2cc(F)ccc2[nH]1)N1CCN(c2ccc(F)cc2)CC1 | 43.5% |
| Cc1ccc(O/C=C2\OC(=O)c3ccccc32)cc1 | 16% |
| O=C(NCCNc1ccc([N+](=O)[O-])cc1)c1cccc2c(Br)cccc12 | 38% |
| Cc1cc(Cl)c2oc(C(=O)N3CCC(O)(c4ccccc4)CC3)c(C)c2c1 | 43.3% |
| CC(C)N(Cc1ccccc1)C(=S)Nc1ccc(OC(F)F)cc1 | 24.2% |
| Cc1ccc(OCC(=O)N2CCN(C(=O)c3cccnc3)CC2)cc1 | 17.6% |
| O=C(NCc1ccc(Cl)cc1)C1CCN(S(=O)(=O)c2cccs2)CC1 | 23% |
| CCCCN=C1C([N+](=O)[O-])=CC=C2C1=NC1(CCCCC1)N2O | 38.6% |
| O=C(c1ccc(-n2cnnn2)cc1)N1CCN(C(c2ccccc2)c2ccccc2)CC1 | 55.9% (active) |
| O=C(CCNS(=O)(=O)c1ccccc1)NCCSc1ccc(Br)cc1 | 12.7% |

| SMILES | inhibition |
| --- | --- |
| N#CC(=C1CCCC1)c1nc(-c2ccc(Cl)cc2)cs1 | 54.8% (active) |
| COc1ccc(Nc2cc(Sc3ccc(OC)cc3)ncn2)cc1 | 25.1% |
| Cc1cc(OCC(=O)N2CCN(c3ncccn3)CC2)ccc1Cl | 50.9% (active) |
| COc1cccc(NC(=O)Cn2c3ccccc3c3nc4n(c(=O)c32)CCS4)c1 | 30.1% |
| Cc1cccc(N2CCN(C(=O)c3cc4c(=O)[nH]c5ccccc5c4n3C)CC2)c1C | 75.1% (active) |
| COc1cccc(-c2cc(C(=O)N3CCN(c4ccccc4OC)CC3)no2)c1 | 42.9% |
| COc1ccc(C(c2nnnn2C2CCCC2)N2CCN(C/C=C/c3ccccc3)CC2)cc1 (stereo unspecified) | 39.9% |
| COc1ccc([C@H]2CC(=O)C=C(/C=C/c3ccc(Cl)cc3)C2)cc1 | 20.8% |
| Cc1ccc2oc(=O)c3cnn(CC(=O)N4CCCCCC4)c3c2c1 | 31% |
| Cc1cs/c(=N\N=C\c2ccc(O)cc2)n1Cc1ccco1 | 34.7% |
| CC1CCc2sc3nc(N4CCN(CCO)CC4)n4ncnc4c3c2C1 (stereo unspecified) | 67.9% (active) |
| Fc1ccccc1/C=N/Nc1cc(N2CCCCC2)ncn1 | 55% (active) |
| COc1cc(/C=C(\C#N)C(=O)Nc2ccc3ccccc3c2)c([N+](=O)[O-])cc1OC | 48.2% |
| O=C(c1cc2ccccc2s1)N1CCN(c2ccccn2)CC1 | 55.7% (active) |
| CCOC(=O)N1CCN(C(=O)COc2ccc(Cl)cc2C)CC1 | 30.2% |
| COc1ccc([C@H]2CC(=O)C=C(c3ccc(C)cc3)C2)cc1 | 56.3% (active) |
| COc1ccccc1N1CCN(C(=O)c2cc(-c3ccc(Br)cc3)on2)CC1 | 20.4% |
| CC1(Cc2ccccc2C#N)C(=O)Nc2ccc(-c3ccc4[nH]ccc4c3)cc21 (stereo unspecified) | 31.6% |
| O=C(COc1ccc(Cl)cc1)N1CCN(S(=O)(=O)c2ccc(Cl)cc2)CC1 | 72.8% (active) |
| O=C(/C=C/c1cccc(C(F)(F)F)c1)N1CCN(c2ccccn2)CC1 | 28.2% |
| O=C(Nc1ncc2c(n1)CC(c1ccco1)CC2=O)c1ccc(Cl)cc1 (stereo unspecified) | 10.5% |
| CC(=O)c1nn(-c2ccc(C)cc2)cc1C(=O)c1cccc(Br)c1 | 45.6% |
| O=C(Nc1ccc(S(=O)(=O)N2CCCCC2)cc1)C1CC(=O)N(c2ccc(F)cc2)C1 (stereo unspecified) | 17.5% |

| SMILES | inhibition |
| --- | --- |
| Cc1cccc(NC(=O)CN2CCN(C(=O)C3CCN(C(=O)/C=C/c4ccccc4)CC3)CC2)c1C | 45% |
| COc1ccc(OCC(=O)N2CCN(C(=O)c3cccs3)CC2)cc1 | 30.8% |
| CCOc1ccc(CN(Cc2ccco2)S(=O)(=O)c2ccc(-n3cnnn3)c(OC)c2)cc1 | 24.7% |
| FC(F)(F)Oc1ccccc1C(c1nnnn1C1CCCCC1)N1CCN(C/C=C/c2ccccc2)CC1 (stereo unspecified) | 23% |
| O=C(C(c1ccccc1)c1ccccc1)N1CCN(CC(O)COc2ccccc2)CC1 (stereo unspecified) | 15.3% |
| O=C(COc1ccc(Cl)cc1)N1CCN(c2cccc(C(F)(F)F)c2)CC1 | 68% (active) |
| CCCCC(=O)N(C)c1c(CC)nc2c(OCc3ccc(Cl)cc3Cl)cccn12 | 35.5% |
| COc1ccc(/C=N/N=C/c2c[nH]c(=O)c(C#N)c2Nc2ccccc2)cc1 | 79.2% (active) |
| CCOC(=O)N1CCN(C(=O)CSc2ccc(Cl)cc2)CC1 | 80.2% (active) |
| Cc1ccc2oc(=O)c3cnn(CC(=O)N(Cc4ccco4)C4CCCCC4)c3c2c1 | 76.3% (active) |
| COc1ccc(/C=C/C(=O)c2ccc(OC)cc2O)cc1 | 41.6% |
| N#Cc1ccc(C2=CC(=O)C[C@H](c3ccc(Cl)cc3)C2)cc1 | 53.7% (active) |
| Cc1ccc(OCC(=O)N2CCN(S(=O)(=O)c3ccc(Cl)s3)CC2)cc1C | 79% (active) |
| O=C(NCCCc1ccccc1)C1CCC(=O)N(CCc2ccc(Cl)cc2)C1 (stereo unspecified) | 41.6% |
| Cc1ccc(S(=O)(=O)N2CCN(CC(=O)N/N=C/c3ccc(Br)s3)CC2)cc1 | 41.9% |
| CC(C)Cc1ccc(-c2cc3nc(NCc4cccc(Cl)c4)ccn3n2)cc1 | 51.8% (active) |
| CCN(CC(=O)NCc1cccs1)C(=O)/C=C/c1ccc(C)cc1 | 85.2% (active) |
| O=C(/C=C/c1cccc([N+](=O)[O-])c1)N1CCN(Cc2ccccc2)CC1 | 29.4% |
| COc1cccc(NC(=O)Cn2c3ccc(F)cc3c3nc4n(c(=O)c32)CCS4)c1 | 41.9% |
| COc1ccc(-c2nc(N)ncc2-c2ccc(Cl)cc2)c(O)c1 | 58.9% (active) |
| Cc1ccc(-n2ncc3c(=O)n(-c4ccc(C)c(C)c4)c(-c4ccco4)nc32)cc1 | 16.7% |
| Fc1ccc(N2CCN(Cc3cnc(Oc4ccc(Br)cc4)s3)CC2)cc1 | 40.8% |

Reference: PubChem BioAssay AID651997 (Sanford-Burnham Center for Chemical Genomics, 2013)
